The source of these data is PubChem BioAssay (Tox21).

A short description of test [1]: qHTS assay to identify small molecule antagonists of the glucocorticoid receptor (GR) signaling pathway - cell viability counter screen (AID 720693). Also: nearly all actives have a fitted effect of over 55% in size. Also: potency is read from the fitted curve at half-maximal effect. For orientation: qHTS replaces the single test concentration by a dilution series.
Test [2] is described as follows: qHTS assay for identifying genotoxic compounds that show differential cytotoxicity against isogenic chicken DT40 cell lines with known DNA damage response pathways - wild type cell line (AID 743012). Also: nearly all actives have a fitted effect of over 60% in size. Also: potency is read from the fitted curve at half-maximal effect. The method, boiled down: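 First, wild type DT40 cells were plated at 300 per well and equilibrated about 0.5 h at 37 C/5% CO2. Next, compounds in DMSO were added and exposure lasted 40 h. Finally, CellTiter-Glo was added for 30 min at room temperature and luminescence recorded.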

Test [3] can be described thus: qHTS assay for identifying genotoxic compounds that show differential cytotoxicity against isogenic chicken DT40 cell lines with known DNA damage response pathways - Rev3 mutant cell line (AID 743014). Also: nearly all actives have a fitted effect of over 55% in size. Also: potency is read from the fitted curve at half-maximal effect.
Test [4] is described as follows: qHTS assay for identifying genotoxic compounds that show differential cytotoxicity against isogenic chicken DT40 cell lines with known DNA damage response pathways - Rad54/Ku70 mutant cell line (AID 743015). Also: nearly all actives have a fitted effect of over 60% in size. Also: potency is read from the fitted curve at half-maximal effect.
Test [5] in a line: qHTS assay to identify small molecule antagonists of the androgen receptor (AR) signaling pathway - cell viability counter screen (AID 743033; also: nearly all actives have a fitted effect of over 45% in size).
The nature of test [6]: qHTS assay to identify small molecule antagonists of the androgen receptor (AR) signaling pathway using the MDA cell line - cell viability counter screen (AID 743041; also: nearly all actives have a fitted effect of over 45% in size). In a few lines: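 Same-well cytotoxicity was assessed by CellTiter-Fluor in MDA-kb2 AR-luc cells after 16 h of compound treatment under R1881 agonism.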
Test [7] is described as follows: qHTS assay to identify small molecule antagonists of the thyroid receptor (TR) signaling pathway (AID 743065). Also: nearly all actives have a fitted effect of over 55% in size. Also: potency is read from the fitted curve at half-maximal effect. The method, boiled down:
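GH3.TRE-Luc rat pituitary cells (two TREs driving luciferase) were dosed with compound, then stimulated with 1 nM T3 (final) for 23.5 h at 37 C. ONE-Glo luminescence was the read-out, with CellTiter-Fluor fluorescence as the cytotoxicity counter-screen.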

In test [8] the test system is thyroid hormone receptor (rat, GH3 cells). The test is described as follows: qHTS assay to identify small molecule agonists of the thyroid receptor (TR) signaling pathway (AID 743066; calls by dose curve).
Test [9] in a line: qHTS assay to identify small molecule antagonists of the estrogen receptor alpha (ER-alpha) signaling pathway - cell viability counter screen (AID 743074; calls by dose curve;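 also: HEK293 cells carrying ER-alpha-UAS-bla reporter stimulated with 17beta-estradiol; nearly all actives have a fitted effect of over 45% in size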).
Test [10] in a line: qHTS assay to identify small molecule antagonists of the estrogen receptor alpha (ER-alpha) signaling pathway using the BG1 cell line - cell viability counter screen (AID 743081).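 Also: compound given together with 17beta-estradiol as the ER stimulus; series mostly up to about 70 µM; nearly all actives have a fitted effect of over 45% in size.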
Test [11] deals with Aromatase (Homo sapiens) (UniProt P11511). The test is described as follows: qHTS assay to identify aromatase inhibitors (AID 743083). Also: series mostly up to about 70 µM; nearly all actives have a fitted effect of over 55% in size.
Aromatase (Homo sapiens), sequence (P11511 whole entry, looked up): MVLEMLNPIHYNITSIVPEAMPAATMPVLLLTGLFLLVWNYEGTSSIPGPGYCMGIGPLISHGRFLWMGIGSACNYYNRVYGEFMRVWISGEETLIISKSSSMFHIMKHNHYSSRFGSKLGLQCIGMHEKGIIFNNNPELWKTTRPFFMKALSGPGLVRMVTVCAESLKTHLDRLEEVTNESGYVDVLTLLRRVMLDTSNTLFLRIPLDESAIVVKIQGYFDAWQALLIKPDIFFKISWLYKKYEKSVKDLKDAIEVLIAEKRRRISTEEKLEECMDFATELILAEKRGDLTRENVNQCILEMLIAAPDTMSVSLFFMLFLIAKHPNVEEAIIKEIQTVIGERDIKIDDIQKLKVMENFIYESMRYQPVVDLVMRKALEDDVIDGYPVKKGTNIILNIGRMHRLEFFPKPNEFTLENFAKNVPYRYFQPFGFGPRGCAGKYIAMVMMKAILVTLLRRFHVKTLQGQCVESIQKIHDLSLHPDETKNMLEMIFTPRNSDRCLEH
Test [12] in a line: qHTS assay to identify small molecule antagonists of the thyroid receptor (TR) signaling pathway - cell viability counter screen (AID 743064). Also: nearly all actives have a fitted effect of over 50% in size. Also: potency is read from the fitted curve at half-maximal effect. In a few lines:
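Fluorescence from CellTiter-Fluor, added after 23.5 h exposure at 37 °C, reported viability of GH3.TRE-Luc cells co-treated with compound and 1 nM T3. Measured in the same wells as the luciferase TR readout.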

For test [13], the target named is Estrogen receptor (Homo sapiens) (UniProt P03372). Description: qHTS assay to identify small molecule antagonists of the estrogen receptor alpha (ER-alpha) signaling pathway (AID 743069; active = well fitted curve in the direction sought with a large enough effect in the signal ratio in the repeat runs, not every such curve was filed as active; the % refers to the signal ratio). In a few lines:
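Reporter cells (ER-alpha-bla, HEK293 background) are conditioned overnight in stripped-serum medium (2% charcoal-stripped FBS). Compound and 17beta-estradiol exposure runs 18 hr at 37C, 5% CO2.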

For test [14] the target is unchanged. The test is described as follows: qHTS assay to identify small molecule agonists of the estrogen receptor alpha (ER-alpha) signaling pathway (AID 743075; calls by dose curve;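 also: HEK293 GripTite cells with ER-alpha and UAS-driven beta-lactamase reporter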).
Test [15] shares this target. Description: qHTS assay to identify small molecule agonists of the estrogen receptor alpha (ER-alpha) signaling pathway using the BG1 cell line (AID 743079). Also: nearly all actives have a fitted effect of over 20% in size. Also: potency is read from the fitted curve at half-maximal effect.
Test [16] in a line: qHTS assay to identify small molecule antagonists of the estrogen receptor alpha (ER-alpha) signaling pathway using the BG1 cell line (AID 743080; calls by dose curve;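 also: BG1 cells stimulated with 17beta-estradiol alongside compound; series mostly up to about 70 µM; nearly all actives have a fitted effect of over 25% in size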). In a few lines:
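After 5 days in phenol-red-free 10% charcoal-stripped FBS medium, BG1-Luc-4E2 cells were seeded, left 24 h at 37 C, co-treated with compounds and 17beta-estradiol for 21.5 h, then assayed for viability and luciferase.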

Several values for one entry are separate records, joined by “and”; a condition that tells them apart may be missing. Equal entries are not always repeated. Inconclusive results are not listed. The source holds several records for some structures; these can differ, active in one and inactive in another. Activity calls are given as the source filed them. Unless noted, calls follow the shape of the dose curve; as a rule, active = well fitted curve in the direction sought with a large enough effect in the repeat runs; inconclusive = weak or mixed curves; inactive = no such curve, though single readings can be large; an effect the other way counts as inactive or inconclusive.

Estrogen receptor (Homo sapiens), sequence (P03372 whole entry, looked up): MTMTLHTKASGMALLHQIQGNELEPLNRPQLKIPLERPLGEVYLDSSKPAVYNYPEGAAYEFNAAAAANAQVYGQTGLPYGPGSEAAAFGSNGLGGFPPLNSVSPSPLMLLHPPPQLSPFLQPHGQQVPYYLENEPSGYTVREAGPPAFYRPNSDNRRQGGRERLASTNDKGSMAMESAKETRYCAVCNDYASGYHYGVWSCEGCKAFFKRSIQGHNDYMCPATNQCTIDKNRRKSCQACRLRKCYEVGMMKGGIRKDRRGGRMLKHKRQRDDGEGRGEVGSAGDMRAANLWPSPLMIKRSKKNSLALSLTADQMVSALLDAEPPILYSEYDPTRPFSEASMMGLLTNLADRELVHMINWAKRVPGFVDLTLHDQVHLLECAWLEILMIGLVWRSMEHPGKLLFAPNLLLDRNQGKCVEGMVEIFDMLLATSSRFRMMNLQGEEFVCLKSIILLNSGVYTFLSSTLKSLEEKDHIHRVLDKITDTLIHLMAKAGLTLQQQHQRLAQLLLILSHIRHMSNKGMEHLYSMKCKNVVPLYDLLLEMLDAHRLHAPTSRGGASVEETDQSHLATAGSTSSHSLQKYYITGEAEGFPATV

In the case of `Cc1cccc(Nc2ccccc2C(=O)O)c1C`, the Potency entry in test [1], in [2], in test [3], in test [5], in [6] and in [8] was “inactive” in each case. Moreover, the Potency entry in test [9], in [10] and in test [11] was “inactive” throughout. For the same molecule, the Potency result is “inactive and 61.1 µM (active)” in test [4]; 21.1 µM (active) and 54.5 µM (active) in test [7].

As to `[Na+]`, the Potency entry in test [1], in test [2], in [3], in test [4], in [5] and in test [12] was “inactive” in each case. Moreover, the Potency result in [7], in [8], in test [13], in [9], in [14] and in test [15] was “inactive” each time. For the same molecule, the Potency entry in [16], in [10] and in test [11] was “inactive” each time.

`C=CCCCCCCCCCC`: the Potency result in test [1], in test [2], in test [3], in test [4], in test [5] and in [6] was “inactive” throughout. For the same molecule, the Potency entry in test [12], in test [7], in test [8], in test [9], in [10] and in [11] was “inactive” throughout.

As to `O=C(O)c1cc(=O)[nH]c(=O)[nH]1`, the Potency entry in test [1], in [2], in test [3], in test [4], in test [5] and in test [12] was “inactive” each time. The Potency entry in test [7], in test [8], in [13], in test [9], in test [14] and in [15] was “inactive” each time. Besides, the Potency entry in test [16], in test [10] and in [11] was “inactive” each time.

As to `Cc1ccc(S(=O)(=O)O)cc1C`, the Potency entry in [1], in test [2], in test [3], in test [4], in test [5] and in test [12] was “inactive” throughout. The Potency entry in test [7], in [8], in [13], in test [9], in test [14] and in [15] was “inactive” in each case. Further, the Potency entry in test [16], in [10] and in test [11] was “inactive” in each case.

Regarding `CCCCCCCCCCC(CO)CCCCCCCC` (configuration not stated), the Potency result in [1], in test [2], in [3], in test [4], in test [5] and in test [6] was “inactive” throughout. Also, the Potency result in test [12], in test [7], in test [8], in test [9], in [10] and in test [11] was “inactive” throughout.

As to `NC[C@H](O)c1ccc(O)c(O)c1`, the Potency result in test [1], in test [5], in [6], in [9], in test [10] and in [11] was “inactive” in each case. The Potency in [2] was 23.7 µM (active) and 21.7 µM (active); in test [3], 21.1 µM (active) and 17.2 µM (active); in test [4] it was 24.3 µM (active).

Turning to `CCCOCCO`, the Potency entry in [1], in test [2], in test [3], in [4], in [5] and in test [6] was “inactive” in each case. The Potency result in test [12], in [7], in test [8], in test [9], in [10] and in [11] was “inactive” each time.

Consider `C[N+](C)(C)CCO`, for which the Potency result in [1], in test [2], in [3], in [4], in test [5] and in test [6] was “inactive” in each case. In addition, the Potency result in test [12], in test [8], in test [9], in test [16], in test [10] and in test [11] was “inactive” in each case.

In the case of `CC(C)=CCO`, the Potency entry in test [1], in test [2], in test [3], in test [4], in test [5] and in [6] was “inactive” throughout. For the same molecule, the Potency entry in [7], in test [8], in test [13], in test [9], in test [14] and in test [15] was “inactive” in each case. Besides, the Potency entry in test [16], in test [10] and in test [11] was “inactive” in each case.

As for `O=C1CCc2ccccc2O1`, the Potency result in [1], in [2], in test [3], in [4], in test [5] and in test [12] was “inactive” throughout. The Potency entry in test [7], in test [8], in [13], in [9], in [14] and in test [15] was “inactive” throughout. Further, the Potency entry in [16], in [10] and in test [11] was “inactive” each time.

On to `CC1(C)O[C@@H]2C[C@H]3[C@@H]4C[C@H](F)C5=CC(=O)C=C[C@]5(C)[C@@]4(F)[C@@H](O)C[C@]3(C)[C@]2(C(=O)CO)O1`, for which the Potency result in test [1], in test [2], in [3], in test [4], in [5] and in test [12] was “inactive” throughout. The Potency entry in test [7], in test [8], in [13], in test [9], in [14] and in test [15] was “inactive” throughout. Further, the Potency entry in [16], in test [10] and in test [11] was “inactive” each time.

Consider `C[C@]12CC[C@@H]3c4ccc(O)cc4CC[C@H]3[C@@H]1CC[C@H]2O`, for which the Potency in test [1] was 17.4 µM (active); in test [2] it was 44 µM (active) and 48.6 µM (active); in [3], 24.8 µM (active) and 48.6 µM (active); in test [4] it was 27.8 µM (active) and 54.5 µM (active); in [7], 9.86 µM (active) and 24.3 µM (active). Besides, the Potency entry in test [5], in test [6], in [8], in [9] and in test [10] was “inactive” each time.

Regarding `COc1ccc(C(=O)c2ccccc2O)c(O)c1`, the Potency result in test [1], in [2], in test [3], in test [4], in test [5] and in [6] was “inactive” throughout. Moreover, the Potency result in [12], in test [7], in [8], in test [9], in [10] and in test [11] was “inactive” in each case.

Take `C=C[C@H]1CN2CC[C@H]1C[C@H]2[C@H](O)c1ccnc2ccc(OC)cc12`: the Potency entry in [1], in test [5], in test [6], in [9], in test [10] and in test [11] was “inactive” throughout. The Potency in test [2] is 13.3 µM (active) and 8.41 µM (active) and 54.5 µM (active); in test [3], 23.7 µM (active) and 13.3 µM (active) and 27.3 µM (active); in [4], 26.6 µM (active) and 13.3 µM (active) and 27.3 µM (active); in test [12] it was “inactive and 43.3 µM (active)”.

Turning to `CN1CCOCC1`, the Potency entry in test [1], in test [2], in test [3], in [4], in test [5] and in [6] was “inactive” throughout. The Potency result in test [12], in [7], in [8], in [9], in test [10] and in [11] was “inactive” each time.

For `Cc1ccc([N+](=O)[O-])c(C)c1`, the Potency result in test [1], in test [2], in test [3], in [4], in test [5] and in [12] was “inactive” each time. Moreover, the Potency entry in test [7], in test [8], in test [13], in test [9], in [14] and in test [16] was “inactive” throughout. Besides, the Potency result in test [10] and in test [11] was “inactive” each time. In test [15], the Potency result is “inactive and 68.6 µM (active)”.
